Measured values reported in the supplement of paper PMC3334620.
Over roughly 33,000 sequences, “E-score (-0.5 to 0.5)” has its median near -0.04; the highest 2% begin near 0.36. Shown is part of a subset that was picked to be rich in the highest values.

Biological target: T1, Hmlalpha2 (UniProt P0CY09)
T1 sequence: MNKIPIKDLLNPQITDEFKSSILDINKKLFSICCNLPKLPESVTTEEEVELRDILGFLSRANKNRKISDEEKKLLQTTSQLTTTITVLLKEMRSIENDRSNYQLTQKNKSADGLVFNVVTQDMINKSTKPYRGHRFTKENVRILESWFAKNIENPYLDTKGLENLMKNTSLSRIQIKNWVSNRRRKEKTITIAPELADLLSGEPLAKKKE
Assay: PBM E-score (8-mer binding enrichment) (E-score (-0.5 to 0.5)); higher = stronger / more preferred TF binding
Details: protein concentration: 200 nM; construct: GST-full length
Summary of the method: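 Universal all-10-mer Agilent arrays, fresh or stripped once, were converted to double-stranded form by primer extension. GST-tagged yeast transcription factors from PURExpress in vitro transcription/translation, full-length or DNA-binding domain only, were applied at about 100-200 nM and detected with fluorescent anti-GST. After masliner normalisation, the Universal PBM Analysis Suite scored each ungapped eight-base word together with its reverse complement by E-score.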

Going from CGTTTACC to GTTTTATA, the “PBM E-score” value rises from 0.0999 to 0.144.

Compared with GGTTTAAC, GTTTTACA is higher in “PBM E-score” value: 0.279 for the first, 0.408 for the second.

Compared with GGTTTAGA, CGTTTAAG is higher in “PBM E-score” value: -0.168 for the first, -0.102 for the second.

First: CGTTTACA
Second: CGTTTAAC
The “PBM E-score” value of the first is higher: 0.452 for the first, 0.365 for the second.

Going from GTTTTAAA to TCAGGGCA, the “PBM E-score” value falls from 0.22 to -0.0208.

First: AGGATATG
Second: ATGGTCAC
The “PBM E-score” value of the first is higher: -0.0728 for the first, -0.0853 for the second.

Going from GCTGAATA to CGGGAAGC, the “PBM E-score” value falls from 0.0885 to -0.026.

First: AGTTTACG
Second: AGTTTACC
The “PBM E-score” value of the first is higher: 0.278 for the first, 0.075 for the second.

Compared with AGTTTACA, CGCATTAG is lower in “PBM E-score” value: 0.405 for the first, -0.105 for the second.

First: GCCTGTCA
Second: CAGTGTGG
The “PBM E-score” value of the first is higher: -0.0584 for the first, -0.13 for the second.

Going from AACATTTA to AACATCTG, the “PBM E-score” value falls from 0.242 to 0.128.

Compared with CACATGTG, AAGATGTA is higher in “PBM E-score” value: 0.163 for the first, 0.268 for the second.

First: AACATGTG
Second: AACATGTT
The “PBM E-score” value of the first is lower: 0.395 for the first, 0.46 for the second.

Going from AACATGTC to AACATCTT, the “PBM E-score” value falls from 0.333 to -0.0095.

Going from AACATGTA to ACCAGCAC, the “PBM E-score” value falls from 0.484 to -0.0704.

First: ATGCGAAT
Second: CGGTCAGA
The “PBM E-score” value of the first is higher: -0.0339 for the first, -0.199 for the second.

First: CAAGGTCA
Second: TAGGTGGA
The “PBM E-score” value of the first is lower: -0.102 for the first, -0.0803 for the second.

Compared with CGGTGGAG, ATACTGGA is higher in “PBM E-score” value: -0.362 for the first, 0.0598 for the second.

Compared with TTACATAA, TGACATAA is lower in “PBM E-score” value: 0.474 for the first, 0.319 for the second.

First: CAACATAA
Second: GTACATAA
The “PBM E-score” value of the first is lower: 0.359 for the first, 0.377 for the second.

Compared with CTACATAA, GGACATAA is lower in “PBM E-score” value: 0.317 for the first, 0.05 for the second.

Compared with TAACATAA, GCACATAA is lower in “PBM E-score” value: 0.422 for the first, 0.12 for the second.

Going from GAACATAA to GCCAAGAC, the “PBM E-score” value falls from 0.191 to -0.161.

First: CGTGCAAA
Second: ACAATTTA
The “PBM E-score” value of the first is lower: 0.172 for the first, 0.173 for the second.

First: GGACTAGA
Second: TCATGGAA
The “PBM E-score” value of the first is lower: -0.227 for the first, -0.157 for the second.

Compared with TCATGTCA, TCATGTAA is higher in “PBM E-score” value: 0.359 for the first, 0.482 for the second.

Compared with GCATGTCA, GCATGTGA is lower in “PBM E-score” value: 0.36 for the first, 0.263 for the second.

Going from GCATGTAA to AAGGTCCG, the “PBM E-score” value falls from 0.485 to -0.108.

First: AACCTCGA
Second: TAGGAGAA
The “PBM E-score” value of the first is lower: -0.0213 for the first, 0.122 for the second.

First: GCATAGCC
Second: GTTTTTAA
The “PBM E-score” value of the first is lower: -0.0671 for the first, 0.279 for the second.

Going from CTGTGTTC to GTGTGTTA, the “PBM E-score” value rises from 0.304 to 0.435.

Compared with ATGTGTTC, ATGTGTGG is lower in “PBM E-score” value: 0.233 for the first, 0.0473 for the second.

Compared with ATGTGTTG, ATGTGTCA is lower in “PBM E-score” value: 0.39 for the first, 0.261 for the second.

Going from GGGTGTTA to ATGTGTTA, the “PBM E-score” value rises from 0.195 to 0.429.

First: CTGTGTTA
Second: ATGTGTGA
The “PBM E-score” value of the first is higher: 0.398 for the first, 0.202 for the second.

Compared with CGGTGTTA, GAGTGTTA is lower in “PBM E-score” value: 0.253 for the first, 0.21 for the second.

Going from GTGGACCA to ACTCTGTA, the “PBM E-score” value rises from -0.0852 to 0.204.

First: ATATCACC
Second: ACTGCTCG
The “PBM E-score” value of the first is higher: 0.0884 for the first, -0.0631 for the second.

First: CCTTCAAC
Second: GTGATCAC
The “PBM E-score” value of the first is higher: 0.058 for the first, -0.229 for the second.

Going from ATCGCTGC to TAAGCGCA, the “PBM E-score” value rises from -0.136 to 0.0443.

Going from AGTCAACA to CTTGGTCC, the “PBM E-score” value falls from 0.269 to -0.159.

Going from CCCATACC to AGGTACAC, the “PBM E-score” value rises from -0.159 to 0.0905.

Compared with GTGTACAA, TAGTACAA is lower in “PBM E-score” value: 0.439 for the first, 0.244 for the second.

Compared with CTGTACAA, ATGTACAC is higher in “PBM E-score” value: 0.288 for the first, 0.43 for the second.

Going from GGGTACAA to CTGTACAG, the “PBM E-score” value falls from 0.0999 to 0.0499.

First: GCGTACAC
Second: GTGTACAC
The “PBM E-score” value of the first is lower: 0.247 for the first, 0.415 for the second.

Compared with ATGTACCC, TTGTACAA is higher in “PBM E-score” value: 0.148 for the first, 0.442 for the second.

Going from CTGTACAC to AACTGCGT, the “PBM E-score” value falls from 0.291 to 0.257.

First: ATGAAGAC
Second: GTGAAATA
The “PBM E-score” value of the first is lower: 0.028 for the first, 0.185 for the second.

Compared with TACGTCGA, CCCGCCAC is lower in “PBM E-score” value: 0.0708 for the first, -0.152 for the second.

Compared with ATATTGGG, GACTCTGA is higher in “PBM E-score” value: -0.261 for the first, -0.12 for the second.

Compared with CTCGAACA, AAAGCCAT is lower in “PBM E-score” value: 0.112 for the first, 0.0384 for the second.

Compared with AACCCTGG, ATGTACTG is higher in “PBM E-score” value: -0.204 for the first, 0.351 for the second.

Going from ATGTACAT to GTGTACTA, the “PBM E-score” value falls from 0.457 to 0.311.

Going from ATGTACAA to ATGTACGA, the “PBM E-score” value falls from 0.433 to 0.281.

Compared with ATGTACTA, AGGTACAA is lower in “PBM E-score” value: 0.397 for the first, 0.21 for the second.

Going from AGGTACAT to ATGTACAG, the “PBM E-score” value rises from 0.288 to 0.289.

Going from GCGCAAGA to AAGACAGT, the “PBM E-score” value falls from -0.0432 to -0.0478.

First: AGAAAGTG
Second: CCATTCGA
The “PBM E-score” value of the first is lower: -0.223 for the first, -0.0609 for the second.

Going from ATCTCGTA to AAATCCGC, the “PBM E-score” value falls from 0.191 to -0.125.

First: GAAAATTC
Second: CAGCCTTC
The “PBM E-score” value of the first is higher: -0.0326 for the first, -0.301 for the second.

First: ACATGAGA
Second: GCATGATA
The “PBM E-score” value of the first is higher: 0.406 for the first, 0.116 for the second.

Compared with TCATGAGA, CCATGATA is lower in “PBM E-score” value: 0.0706 for the first, -0.142 for the second.

Compared with ACATGATA, ACATGAGT is lower in “PBM E-score” value: 0.435 for the first, 0.364 for the second.

Going from ACATGATG to ACATGATC, the “PBM E-score” value rises from 0.348 to 0.426.

Going from CCATGATC to CGGATATC, the “PBM E-score” value rises from -0.128 to -0.0199.

First: TCTCTGAA
Second: CGCATAGC
The “PBM E-score” value of the first is lower: -0.162 for the first, -0.0965 for the second.

Compared with AGGTCCAA, ACGACCCC is lower in “PBM E-score” value: -0.112 for the first, -0.127 for the second.

First: ATGGCAAA
Second: CTTGTACC
The “PBM E-score” value of the first is lower: -0.00556 for the first, 0.0814 for the second.

Compared with ATTGTACC, GTTGTACA is higher in “PBM E-score” value: 0.0764 for the first, 0.424 for the second.

First: ATTGTACG
Second: GCTGTACA
The “PBM E-score” value of the first is lower: 0.123 for the first, 0.154 for the second.

Going from GTTGTAGA to CTTGTAGA, the “PBM E-score” value falls from 0.325 to 0.253.

CTTGTACA and ATTGTACA are the same in “PBM E-score” value: 0.403 for the first, 0.403 for the second.

Going from CTAGTTCA to CCTCTCCG, the “PBM E-score” value falls from 0.0551 to -0.305.

Going from TAAGTCGA to CAACGGTC, the “PBM E-score” value rises from -0.0631 to -0.0538.

First: AAGAGGGA
Second: CAAGATAG
The “PBM E-score” value of the first is lower: -0.246 for the first, -0.0379 for the second.

First: GTTTTGAA
Second: ATCTCCTG
The “PBM E-score” value of the first is higher: 0.315 for the first, -0.0358 for the second.

Going from ATGTGTAG to GTGTGTAA, the “PBM E-score” value rises from 0.349 to 0.465.

Going from CTGTGTAA to ATGTGTAC, the “PBM E-score” value falls from 0.483 to 0.372.

First: ATGTGTAA
Second: AAGTGTAA
The “PBM E-score” value of the first is higher: 0.452 for the first, 0.156 for the second.

Going from CTGTGTAC to GAGTGTAA, the “PBM E-score” value falls from 0.35 to 0.295.

Compared with ATGTGTGC, CTGTGTCA is higher in “PBM E-score” value: -0.0456 for the first, 0.0766 for the second.

Compared with GGGTGTAA, CTGTGTGA is lower in “PBM E-score” value: 0.342 for the first, 0.247 for the second.

First: CTCAGAGA
Second: CGCTAAAC
The “PBM E-score” value of the first is lower: -0.0918 for the first, 0.0834 for the second.

First: CAAGATGA
Second: AAATGCCG
The “PBM E-score” value of the first is higher: -0.0169 for the first, -0.02 for the second.

Going from ACGGGGAA to AGACCACT, the “PBM E-score” value rises from -0.0619 to -0.00203.
